Pf growth 48h – P. falciparum growth inhibition at 48 hours (one generation); P. falciparum luciferase growth in erythrocytes, 48 h; Potency, µM (highest dose often 28.7 µM), for inactives: top-dose activity change, negative = inhibition, hits mostly inhibitors; 310,000 tested, 5.9% active; AID 504832; also: % is scaled to controls: 0 for no effect and ±100 for the full control effect
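Luciferase-expressing P. falciparum in infected erythrocytes (2% hematocrit, 0.1% parasitemia final) in RPMI 1640/0.5% Albumax were exposed to compound for 48 hours at 37 C, 5% CO2; growth read as luminescence.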
SARS PLP yeast – SARS-CoV PLP inhibition in yeast; S. cerevisiae expressing SARS-CoV PLpro, growth rescue; Potency, µM (doses to about 32.9 µM), for inactives: at the highest dose activity, positive = growth rescue, most hits filed as activators; 330,000 tested, 0.19% active; AID 485353; calls by dose curve; also: 0% is about no effect; nearly all actives have a fitted effect of over 55% in size
Pf growth 96h – inhibits malaria parasite growth, 96 h | P. falciparum luciferase reporter growth, 96 h | Potency, µM (series often up to 28.7 µM), for the others: at the highest dose activity change, negative = inhibition, usual class: inhibitors | 320,000 tested, 6.9% active | AID 504834; also: % is scaled to controls: 0 for no effect and ±100 for the full control effect
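P. falciparum expressing integrated firefly luciferase, in erythrocytes at 2% hematocrit, 0.05% parasitemia, incubated with compounds 96 h at 37 C, 5% CO2. Growth inhibition read as loss of luminescence; two-generation exposure targets delayed-death apicoplast inhibitors.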
NS1 function inh – influenza NS1 inhibition | 270,000 tested, 0.4% active | AID 2326 | Potency, µM (titrated, usually from 46.1 µM), for the others: top-dose activity, positive = more growth; calls by dose curve; also: actives are rising curves; nearly all actives have a fitted effect of over 50% in size
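Recovery from NS1-induced slow growth read by OD600 in budding yeast switched to galactose assay medium (pH 6.0, -URA) at 1:100 dilution. Compound 23 nl per well; the matching strain lacking NS1 serves as control.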
An asterisk follows results filed as active; u = inconclusive; x = no result given; [ ] = another dose, or the depositor's remark. Only some compounds are listed: those with a hit (about 10% of all), similar ones and a draw of the others. Unless noted, calls follow the shape of the dose curve; as a rule, active = well fitted inhibition curve with a large enough effect; inconclusive = small, poorly fitted or top-dose-only effect, or another doubt; inactive = no such curve, though single readings can be large or run the other way. Potency is read from the fitted curve at half-maximal effect.

SMILES	Pf growth 48h	SARS PLP yeast	Pf growth 96h	NS1 function inh
Cc1cc(C)c2ccc(=O)n(CC(=O)N/N=C/c3ccccc3Cl)c2n1	2.6µM*	-1%	4%	u
CCNC(=O)CSc1nnc(-c2cc(-c3ccc(Cl)cc3)nc3ccccc23)o1	-17%	-18%	u	1%
CCOc1ccc(CNC(=O)CCn2c(=O)oc3ccccc32)cc1OC	u	8%	9.3µM*	4%
Cc1ccc(Sc2ncnc3onc(C)c23)cc1	u	-14%	u	-30%
COc1ccc(OC)c(S(=O)(=O)N(C)CC(=O)Nc2ccccc2OC)c1	-29%	x	151%	-4%
CCN(CC(=O)Nc1ccc(NC(C)=O)cc1)C(=O)/C=C/c1ccc(S(=O)(=O)N2CCCCCC2)cc1	3.3µM*	4%	4.7µM*	-1%
O=C(Nc1ccc(OC(F)F)cc1)c1cc[n+]([O-])cc1	14%	1%	21%	-1%
Cc1cccc(Nc2c([N+](=O)[O-])cc(C(=O)N3CC(=O)Nc4ccccc43)cc2[N+](=O)[O-])c1	9.3µM*	0%	u	x
CCc1ccccc1NC(=S)NC1CC2CCC(C1)N2Cc1ccco1 (configuration not stated)	-3%	-3%	u	7%
C=CCn1c(SCC(=O)Nc2cccc(S(N)(=O)=O)c2)nnc1C1CCCCC1	-3%	5%	-16%	x
COc1ccccc1C(=O)Nc1ccc(S(=O)(=O)Nc2cnc3ccccc3n2)cc1	-3%	-1%	18%	0%
CCCCn1c(N)c(N(CCOC)C(=O)CCC2CCCCC2)c(=O)[nH]c1=O	-5%	6%	-20%	x
CCOC(=O)c1cnc(-n2nc(C)cc2C)nc1Nc1ccc(C)cc1	u	3%	u	16%
Cc1c(NS(=O)(=O)c2cccc(C(=O)Nc3cccc(F)c3)c2)c(=O)n(-c2ccccc2)n1C	-14%	3%	-10%	x
Cc1ccc(OCc2nnc(SCc3nc4ccccc4[nH]3)n2Cc2ccco2)cc1	u	-4%	6.6µM*	-94%
CCN(CC)C(=O)CSc1nnc(-c2c[nH]c3ccccc23)o1	u	0%	0.47µM*	18%
COC(=O)N/N=C/c1c(C)c(C(=O)c2ccc(F)cc2)n2ccccc12	-20%	6%	u	10%
COc1ccccc1NC(=O)CN1C(=O)C2(OCCCO2)c2ccccc21	4%	-3%	-25%	-3%
Nc1cccc2c1C(=O)N(CCOc1ccccc1F)C2=O	206%	0%	314%	-4%
O=C(CCN1C(=O)c2ccccc2S1(=O)=O)NCc1ccccc1Cl	13%	5%	1%	x
COc1ccccc1/C=C/C(=O)OCC(=O)N1c2ccccc2CC1C (configuration not stated)	-22%	-3%	-13%	x
COc1ccc(C2CC(c3ccc4ccccc4c3OC(C)=O)=NN2C(=O)/C=C/c2ccccc2)cc1 (configuration not stated)	12µM*	13%	u	22%
COc1ccc(C2CC(c3ccccc3)=NN2C(=O)COC(=O)/C=C/c2ccc(O)c(OC)c2)cc1 (configuration not stated)	15µM*	-1%	u	17%
N#CC1=C(N)Oc2cc(N)ccc2C1c1ccsc1 (configuration not stated)	4%	-5%	10µM*	26%
O=C(Nc1ccc(Cl)cc1)Nc1ccc(Cl)c(Cl)c1	2.3µM*	-15%	2.7µM*	x
SMILES	Pf growth 48h	SARS PLP yeast	Pf growth 96h	NS1 function inh
COc1ccccc1NS(=O)(=O)c1ccc(NN=C2CCCC2)c([N+](=O)[O-])c1	-29%	18%	12µM*	u
O=C1CCCN2N=C(SCC(=O)Nc3cccc(Cl)c3)SC2=N1	u	-1%	82%	7%
CCCn1c(SCC(=O)Nc2cc(Cl)ccc2OC)n[nH]c1=O	x	2%	u	14%
O=C(N/N=C/c1cn(-c2ccccc2)nc1-c1ccc(F)cc1)c1ccc(Br)o1	8.3µM*	2%	u	-3%
Cc1nc2ncccn2c1-c1csc(Nc2ccccc2)n1	3.3µM*	9%	6%	-26%
CCCC(=O)Oc1ccc(C2NC(=O)c3ccccc3O2)cc1OC (configuration not stated)	31%	3%	33%	1%
COc1ccc2cc1Oc1ccc(cc1)C[C@@H]1c3c(cc(OC)c4c3Oc3cc5c(cc3O4)CCN[C@H]5C2)CCN1C	x	x	x	-8%
Cc1ccc(CNC(=O)C23CN(Cc4ccccc4)CC2C(c2cccc([N+](=O)[O-])c2)=NO3)cc1 (configuration not stated)	10µM*	3%	u	u
CN(c1ccccc1)S(=O)(=O)c1ccc(NC(=S)NC(=O)c2ccccc2)cc1	-4%	0%	x	6%
CC(=O)OCC(=O)C1(O)CCC2C3CCC4=CC(=O)C=CC4(C)C3C(O)CC21C (configuration not stated)	0%	0%	-3%	2%
COCCC(=O)N1CCC(Oc2ccc(C(=O)NC(C)CCn3cccn3)cc2)CC1 (configuration not stated)	-4%	-2%	61%	-9%
O=c1c(Cl)c2oc3ccccc3nc-2c2ccccc12	13µM*	0%	-8%	0%
CCOc1ccc(N2C(=O)c3cccnc3C2Nc2ccc(C)c(C)c2)cc1 (configuration not stated)	x	4%	4.7µM*	-1%
Cc1nn(C)c(C)c1S(=O)(=O)N1CCC(C(=O)NC2CCCCCC2)CC1	12%	2%	5.2µM*	3%
N#CCCN1CCN(C2=NC(=O)C(=C3CCCCC3)S2)CC1	0%	13%	2.6µM*	-1%
Cc1ccc(C(=O)C2=C(O)C(=O)N(CCN(C)C)C2c2ccccn2)o1 (configuration not stated)	x	x	x	6%
COc1ccc(C(=O)NCCNc2nc3ccc(C)cc3cc2C#N)cc1	u	8%	9.3µM*	7%
O=C1CC(c2ccco2)CC(O)=C1C=Nc1cc(Cl)ccc1O (configuration not stated)	9.3µM*	-10%	u	2%
COc1ccc(C(=O)NC(=S)NNC(=O)c2ccncc2)cc1Br	13µM*	10%	u	x
CC(=O)NC12CC3CC(C1)CC(C(=O)Nc1nc4ccc(F)cc4s1)(C3)C2	12%	2%	-22%	10%
CC(C)N(C(=O)CSc1nc2ccccc2n1Cc1ccccc1F)C(C)C	10µM*	20%	-22%	-2%
COc1ccc(Nc2nc(-c3c(C)nc4ncccn34)cs2)cc1	u	-4%	u	2%

Compound activity deposited in PubChem by National Center for Advancing Translational Sciences (NCATS).
